# Data from PubChem BioAssay AID430 (Sanford-Burnham Center for Chemical Genomics, 2006).
# Screen size: about 63,000 compounds; about 1,100 (1.7%) were called active. Shown is part of a subset that was picked to be rich in actives. Potency and affinity values are given separately. A number with no mark means an inactive call. Rule as the data show it: active = cytotoxicity above about 50%; inactive = the rest.
# Assay: HPDE-C7 pancreatic duct cell viability loss – fluorescence, HTS (AID 430);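 also: cells exposed to compound for 48 hours before viability readout; 0% = vehicle and 100% = reference cytotoxic drug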
# Conditions: HPDE-C7 pancreatic duct cells viability, at 10 µM, active compounds read high
row,Compound,cytotoxicity
1,COc1ccccc1S(=O)(=O)Cc1ccc(C(=O)N2CCN(c3cccc(Cl)c3)CC2)o1,60.8% (active)
2,CCOC(=O)Cn1nc(C)c(-c2ccccc2)c1N,-9.4%
3,Cc1cc(C)c2ccc(N)nc2c1O,111% (active)
4,COCCNc1ncnc2c1cnn2-c1ccc(Cl)cc1,4.6%
5,CC1CCN(S(=O)(=O)c2ccc3[nH]c(=O)c(=O)[nH]c3c2)CC1,-9%
6,CCCn1c(C)nc2c(c1=O)c1nc3ccccc3nc1n2CCC1=CCCCC1,-0.4%
7,CC1CCCCN1S(=O)(=O)c1coc(C(N)=O)c1 (stereo unspecified),-2.9%
8,N#Cc1nc(Cc2cccc3ccccc23)oc1NCc1ccco1,58.4% (active)
9,COC(=O)C1=C(C)NC(C)=C(C(=O)OC)C1c1cc2cc(C)ccc2[nH]c1=O,2.9%
10,Cc1ccc(S(=O)(=O)c2c(C)nn(C(C)(C)C)c2OC(=O)c2cccs2)cc1,-6.5%
11,Cc1nn(-c2ccccc2C(=O)O)c(=O)c2ccccc12,0.5%
12,O=C(c1cc(S(=O)(=O)N2CCOCC2)ccc1F)N1CCN(Cc2ccccc2)CC1,-2.7%
13,Nc1c(Nc2ccccc2)c2ccccc2oc1=O,-3.7%
14,CCC(=O)Nc1nnc(-c2ccco2)o1,-23.7%
15,O=c1c2ccccc2c(/C=N/c2ncn[nH]2)c(O)n1Cc1ccccc1,5.2%
16,COc1cc(NS(=O)(=O)c2ccc(OC)c(C)c2C)c(OC)cc1Cl,60.7% (active)
17,CC(C)OCCCNc1ncnc2c1cnn2-c1ccccc1,26.6%
18,CCn1c2ccccc2c2nnc(SCCCn3c(=O)[nH]c4ccccc43)nc21,-2.7%
19,N=c1c2c(-c3ccccc3)c(-c3ccccc3)oc2ncn1CCN1CCOCC1,29.3%
20,CCN1CCCC1CN(Cc1cc2cc(C)cc(C)c2[nH]c1=O)C(=O)Nc1ccccc1OC (stereo unspecified),15.1%
21,O=C(Nc1c(F)cc(F)cc1Br)c1cc(-c2ccco2)on1,58.5% (active)
22,Cc1cc(=O)oc2c(N)c(O)ccc12,3.2%
23,CC1CCN(S(=O)(=O)c2ccc3c(c2)c(=O)c(C(=O)NC2CCCC2)cn3C)CC1,77% (active)

row,Compound,cytotoxicity
1,NC1=NC(c2cn(-c3ccccc3)nc2-c2cccs2)n2c(nc3ccccc32)N1 (stereo unspecified),54.9% (active)
2,N#Cc1c(-c2cccs2)cc(-c2ccccn2)nc1N,42.3%
3,COc1ccc(-n2c3c(cc(C(=O)Nc4ccc5c(c4)C(=O)NC5=O)c2=O)C(=O)CCC3)cc1,58.8% (active)
4,c1csc(-c2csc(-c3cccs3)n2)c1,-4.7%
5,Cc1cc(Nc2ccccc2)n(-c2nc3ccccc3[nH]2)n1,4%
6,CCSc1nnc(NC(=O)CSc2nnc(Cc3cccn3C)n2-c2ccc(C)cc2)s1,39.6%
7,CCOC(=O)CN1C(=O)C(=O)c2cccc(C)c21,-46.9%
8,COCC(C)NC(=O)c1cc(-c2ccc(OC)c(OC)c2)on1 (stereo unspecified),-3%
9,COc1ccc(CNC(=O)c2cc(-c3ccccc3OC)on2)cc1,-1.1%
10,Cn1cccc1Cc1nnc(SCC(=O)Nc2ccc(F)cc2)n1-c1ccc(F)cc1,-3.8%
11,N#CC1=C(N)C(C#N)(C#N)[C@H](c2ccncc2)[C@H]2CC3(CC=C12)OCCO3,-12.1%
12,COc1ccc(CCN2CC(C#N)=C3c4cc(OC)c(OC)cc4CCN3C2)cc1OC,-1.5%
13,COc1ccc(-c2nc(CN3CCC(C(=O)NC(C)C)CC3)c(C)o2)cc1OC,-10.9%
14,O=C1c2ccccc2-c2nccnc21,-15.6%
15,O=C(Nc1nc(-c2cccs2)cs1)c1ccc(S(=O)(=O)N2CCCC2)cc1,6.2%
16,COc1ccc(C2=NOC(C(=O)NCc3ccco3)C2)cc1OC (stereo unspecified),38.7%
17,Oc1ccccc1C1Nc2cccc3cccc(c23)N1,-21.5%
18,Cc1nnc2sc(-c3csc4c3CCCC4)nn12,-4.3%
19,CCOC(=O)c1cccc(NC(=O)c2cnc3ccccc3n2)c1,0.8%
20,Cc1cc(=O)[nH]c(SCC(=O)NCc2ccco2)n1,-38.4%
21,O=C(CSc1nc2cc(Cl)ccc2s1)NC(=O)NCc1ccco1,-4.7%
22,CNC(=O)CCn1nc(-c2ccc(Cl)cc2)c2ccccc2c1=O,10.8%
23,CCOCC(=O)Nc1nnc(Cc2ccc(OC)c(OC)c2)s1,-11.9%
